Assay [1] in a line: Immunotoxin (HA22) sensitization/mitigation study. Vehicle arm (PBS) (AID 1159510). The conditions noted are these: cancer cells viability with PBS vehicle (HA22 study); series mostly up to 46.1 µM.
A short description of assay [2]: Immunotoxin (SS1P) sensitization/mitigation study. Vehicle arm (DMEM) (AID 1159513). The conditions noted are these: cell viability with vehicle (DMEM); series mostly up to 46.1 µM.

Several values for one entry are separate records, joined by “and”; a condition that tells them apart may be missing. Equal values may be shown once. Activity calls are given as the source filed them. How the calls were made is not given here.

Potency data for 46 compounds are collected here from PubChem BioAssay (NCATS).
Potency means the concentration at half of the fitted maximal effect.

Take `Cn1cncc1[C@@](N)(c1ccc(Cl)cc1)c1ccc2c(c1)c(-c1cccc(Cl)c1)cc(=O)n2C`: the results for the Potency in assay [1] and in assay [2] were 11.8 µM (active) and 20.9 µM (active), respectively.

Regarding `CN(C)CCN(C)C(=O)c1ccc(NC(=O)Nc2ccc(-c3nc(N4CCOCC4)c4ccn(CC(F)(F)F)c4n3)cc2)cc1`, the Potency was 1.48 µM (active) in assay [1] and 0.0264 µM (active) in assay [2].

Turning to `Cc1[nH]nc2ccc(-c3cncc(OC[C@@H](N)Cc4ccccc4)c3)cc12`, the Potency was 1.18 µM (active) in assay [1] and 1.32 µM (active) in assay [2].

For the compound `COc1ccc2c3n(c(=NC(=O)c4cccnc4)nc2c1OC)CCN3`, the figures for the Potency in assay [1] and in assay [2] were 11.8 µM (active) and 3.72 µM (active), respectively.

As to `Cc1ccc(NC(=O)c2cccc(C(C)(C)C#N)c2)cc1Nc1ccc2ncn(C)c(=O)c2c1`, the Potency is 23.5 µM (active) in assay [1] and 20.9 µM (active) in assay [2].

For the compound `CCCCCCCCCCCCCC(=O)N[C@H](CO)[C@H](O)c1ccc([N+](=O)[O-])cc1`, the Potency is 16.6 µM (active) in assay [1] and 23.5 µM (active) in assay [2].

With `CCN1CCN(CC(=O)Nc2ccc(-c3cccc4c(=O)cc(N5CCOCC5)oc34)c3sc4ccccc4c23)CC1`, the figures for the Potency in assay [1] and in assay [2] were 0.935 µM (active) and 1.66 µM (active), respectively.

Turning to `O=C1C(CCC(O)c2ccc(F)cc2)C(c2ccc(O)cc2)N1c1ccc(F)cc1` (configuration not stated), the Potency entry in assay [1] and in assay [2] was “inactive” each time.

For `CC(C)(N)C(=O)N[C@H](COCc1ccccc1)C(=O)N1CCC2(CC1)CN(S(C)(=O)=O)c1ccccc12`, the Potency in assay [1] is 18.7 µM (active); in assay [2], 8.33 µM (active).

For `c1ccc2c(CCNc3ccc(Nc4ccncc4)cc3)c[nH]c2c1`, the Potency in assay [1] was 1.87 µM (active); in assay [2] it was 20.9 µM (active).

On to `c1ccc2c(-c3cnn4cc(-c5ccc(N6CCNCC6)cc5)cnc34)ccnc2c1`, for which the Potency in assay [1] is 14.8 µM (active); in assay [2] it was 18.7 µM (active).

For `CC1(O)CC(c2nc(-c3ccc4ccc(-c5ccccc5)nc4c3)c3c(N)nccn23)C1` (configuration not stated), the Potency in assay [1] was 29.6 µM (active); in assay [2], 18.7 µM (active).

For the compound `COc1cc(Oc2ccnc3cc(OC)c(OC)cc23)ccc1NC(=O)NC(C)c1nccs1` (configuration not stated), the Potency was 16.6 µM (active) in assay [1] and 20.9 µM (active) in assay [2].

Regarding `CC(C)(C)c1[nH]cnc1C=c1[nH]c(=O)c(=Cc2ccccc2)[nH]c1=O`, the figures for the Potency in assay [1] and in assay [2] were 0.0074 µM (active) and 0.0118 µM (active), respectively.

For `O=C(C=Cc1c(C(=O)O)[nH]c2cc(Cl)cc(Cl)c12)Nc1ccccc1`, the Potency entry in assay [1] and in assay [2] was “inactive” in each case.

Consider `CS(=O)(=O)Oc1ccc2c(NC(N)=O)c(C(=O)c3ccc(Cl)cc3Cl)oc2c1`, for which the Potency entry in assay [1] and in assay [2] was “inactive” each time.

For the compound `COc1c(Cl)cc2c([nH]c3cnccc32)c1NC(=O)c1cccnc1C`, the Potency result in assay [1] and in assay [2] was “inactive” each time.

With `C=C1C(=CC=C2CCC[C@]3(C)[C@@H]([C@H](C)C=C[C@H](C)C(C)C)CC[C@@H]23)C[C@@H](O)C[C@@H]1O`, the Potency in assay [1] was 20.9 µM (active). Besides, in assay [2], the Potency entry was “inactive”.

With `OCCn1cc(-c2ccc3c(c2)CCC3=NO)c(-c2ccncc2)n1`, the Potency result in assay [1] and in assay [2] was “inactive” in each case.

Turning to `CC1(C)OC2=C(C(=O)c3ccccc3C2=O)[C@H](NCc2ccccc2)[C@H]1O`, the figures for the Potency in assay [1] and in assay [2] were 2.64 µM (active) and 13.2 µM (active), respectively.

For `NC(=O)Nc1cc(-c2ccc(CN3CCOCC3)c(F)c2)sc1C(=O)N[C@H]1CCCNC1`, the Potency was 0.0418 µM (active) in assay [1] and 0.209 µM (active) in assay [2].

For `O=C(Nc1cccnc1)N1CCC(Cc2cccc(Oc3ccc(C(F)(F)F)cn3)c2)CC1`, the results for the Potency in assay [1] and in assay [2] were 16.6 µM (active) and 6.62 µM (active), respectively.

As to `CCn1c(-c2nonc2N)nc2cnc(Oc3cccc(NC(=O)c4ccc(OCCN5CCOCC5)cc4)c3)cc21`, the Potency in assay [1] was 18.7 µM (active); in assay [2] it was 7.43 µM (active).

Take `COC(=O)C1=C(C)NC(C)=C(C(=O)OCCCN2CCC(c3ccccc3)(c3ccccc3)CC2)[C@H]1c1cccc([N+](=O)[O-])c1`: the Potency is 16.6 µM (active) in assay [1] and 26.4 µM (active) in assay [2].

Regarding `Cc1ccc2c(c1)C(=O)[C@@]1(O)CCN(c3ccccc3)C1=N2`, the Potency entry in assay [1] and in assay [2] was “inactive” each time.

Regarding `C[C@@H](N)C1CCC(C(=O)Nc2ccncc2)CC1` (some centres not stated), the Potency result in assay [1] and in assay [2] was “inactive” in each case.

As to `Cc1cccc(C#Cc2ccccc2)n1`, the Potency entry in assay [1] and in assay [2] was “inactive” in each case.

Consider `CC(C)CC(=O)Nc1n[nH]c2c1CN(C(=O)C1CCN(C)CC1)C2(C)C`, for which the Potency in assay [1] is 0.0526 µM (active); in assay [2], 0.264 µM (active).

Regarding `CCOC(=O)C1=C[C@@]2(CC)CCCN3CCc4c(n1c1ccccc41)[C@H]32`, the Potency result in assay [1] and in assay [2] was “inactive” each time.

In the case of `O=C(NCCCNc1nc(Nc2cccc(NC(=O)N3CCCC3)c2)ncc1I)c1cccs1`, the Potency is 11.8 µM (active) and 3.32 µM (active) in assay [1]; 20.9 µM (active) and 23.5 µM (active) in assay [2].

For `COc1cc2nc(-c3ccc(N4CCN(C)CC4)cc3)nc(NCCN3CCOCC3)c2cc1OC`, the figures for the Potency in assay [1] and in assay [2] were 2.35 µM (active) and 18.7 µM (active), respectively.

Consider `CCN(CC)CCn1c(=O)c(Cc2ccc(OC)cc2)nc2ccccc21`, for which the Potency result in assay [1] and in assay [2] was “inactive” throughout.

`Nc1nc(-c2nn(Cc3ccccc3F)c3ncccc23)nc(N)c1N1CCOCC1`: the Potency entry in assay [1] and in assay [2] was “inactive” each time.

In the case of `Cc1cccc(C=NNc2cc(N3CCOCC3)nc(OCCc3ccccn3)n2)c1`, the values for the Potency in assay [1] and in assay [2] were 4.69 µM (active) and 20.9 µM (active), respectively.

With `CCOc1cc2ncc(C#N)c(Nc3ccc(OCc4ccccn4)c(Cl)c3)c2cc1NC(=O)/C=C/CN(C)C`, the values for the Potency in assay [1] and in assay [2] were 4.69 µM (active) and 0.935 µM (active), respectively.

Turning to `OCCn1cc(-c2cnc3nnn(Cc4ccc5ncccc5c4)c3n2)cn1`, the Potency entry in assay [1] and in assay [2] was “inactive” in each case.

On to `Nc1nc(Nc2ccc(S(N)(=O)=O)cc2)nn1C(=O)c1c(F)cccc1F`, for which the Potency was 0.833 µM (active) in assay [1] and 3.72 µM (active) in assay [2].

Consider `CN1C(=O)C(Cc2c[nH]c3ccccc23)NC1=S` (configuration not stated), for which the Potency entry in assay [1] and in assay [2] was “inactive” each time.

Take `O=C1[C@H](Cc2ccc(O)cc2)N2C(=O)CCN(C(=O)NCc3ccccc3)[C@H]2CN1Cc1cccc2ccccc12`: the values for the Potency in assay [1] and in assay [2] were 6.62 µM (active) and 2.35 µM (active), respectively.

As to `COc1cc2c(Oc3ccc(-c4cnc(Nc5ccc(F)cc5)n(C)c4=O)cc3F)ccnc2cc1OCCCN1CCOCC1`, the Potency in assay [1] was 18.7 µM (active); in assay [2] it was 20.9 µM (active).

On to `O=C(NCCS(=O)(=O)c1ccc(C(F)(F)F)cn1)c1ccc(Cl)cc1`, for which the Potency entry in assay [1] and in assay [2] was “inactive” throughout.

Turning to `COc1ccc2c(c1)CC[C@H]1[C@@H]2CC[C@]2(C)[C@@H](NCCCCCCN3C(=O)C=CC3=O)CC[C@H]12`, the Potency in assay [1] and in assay [2] was 20.9 µM (active) in each case.

As to `C#Cc1cccc(Nc2ncnc3cc(OC)c(OCCCCCCC(=O)NO)cc23)c1`, the Potency in assay [1] was 0.132 µM (active); in assay [2], 0.526 µM (active).

On to `Cc1ccc(C(N)=O)cc1Nc1nccc(-c2cn(C(C)C)c3cnccc23)n1`, for which the Potency in assay [1] is 2.64 µM (active); in assay [2] it was 7.43 µM (active).

In the case of `C[C@H](NC(=O)Cc1cc(F)cc(F)c1)C(=O)N[C@@H]1C(=O)N(C)c2ccccc2-c2ccccc21`, the Potency entry in assay [1] and in assay [2] was “inactive” each time.

For `Cc1[nH]c2ccccc2c1CCNCc1ccc(C=CC(=O)NO)cc1`, the Potency is 0.0105 µM (active) in assay [1] and 0.0296 µM (active) in assay [2].
